Data: PubChem BioAssay
Values joined by “and” are separate entries in the source; they are usually repeats but may differ in a detail not shown here. Equal values may be shown once. Active and inactive are the calls of the source.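 The calls were made as follows, unless noted: active = normalized viability below 100% at a tested concentration; inactive = the rest.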

Experiments:
[1] = test system: Hepatitis C virus NS3 helicase; test: blockers of NS3h binding to ssDNA – biochemical, fluorescence polarization, LOPAC1280 library, primary screen (AID 687035; in the data active = inhibition above about 37%); conditions: Purified HCV NS3 helicase, Cy5-dT15 ssDNA binding fluorescence polarization; stronger effect = higher value; concentration not given here
[2] = Wnt pathway potentiators raising nuclear beta-catenin – imaging, WNT3A-conditioned medium, mouse C2C12, NPC library, primary screen (AID 1117326; in the data active = nuclear beta-catenin stimulation mostly above about 4.2%, no sharp cut-off; inactive = mostly below about 10%); conditions: stronger effect = higher value
[3] = stimulators of insulin release from INS-1E, primary screen, cell-based, 5 mM glucose, NPC library (AID 1117329;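 active = compound raises insulin release from rat beta cells at 5 mM glucose, no numeric limit stated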); conditions: rat INS-1E insulin secretion, at 10 µM, stronger effect = higher value
[4] = growth inhibition of GSK3B-pretreated HCT116 cells – cell-based, CellTiter-Glo, 0.2 to 20 µM (AID 1117336;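 active = compounds lowering colon cancer cell viability after pretreatment blocking the GSK3B kinase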); conditions: HCT116 viability after GSK3B inhibitor, at 20 µM, stronger effect = higher value
[5] = inhibition of endothelial tube formation, primary screen, imaging, VEGF stimulated, CD31 staining, tube area, NPC library (AID 1117340;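 active = compound that reduces growth-factor-driven endothelial tube area in a mixed cell culture, no cutoff stated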); conditions: VEGF-stimulated ADSC/ECFC co-culture, at 10 µM, stronger effect = higher value
[6] = GLP1 release stimulators, primary, NCI-H716, NPC library (AID 1117341;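 active = compound raises GLP1 secretion from the human gut endocrine cells, with no numeric limit stated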); conditions: NCI-H716 cells, at 10 µM, stronger effect = higher value
[7] = HCT116 colon cancer cell growth inhibition, primary screen, CellTiter-Glo luminescence, NPC library (AID 1117342;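 active = compounds that lower survival of HCT116 colon cancer cells in the luminescence readout, no numeric limit stated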); conditions: at 20 µM (top of the series)
[8] = reduced SW480 viability measured with CellTiter-Glo, NPC library, primary (AID 1117343;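 active = compounds that lower viability of the colon cancer cells in the luminescence readout, with no numeric limit stated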); conditions: CellTiter-Glo luminescence; at 20 µM (top of the series)
[9] = NPC library primary testing for decreased DLD-1 cell viability via CellTiter-Glo (AID 1117346;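 active = compounds that lower survival of DLD-1 colon cancer cells in the luminescence readout, no cutoff given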); conditions: DLD-1 viability, CellTiter-Glo luminescence; at 20 µM (top of the series)
[10] = viability loss with induced miR-34 in A549 – imaging, A549 dox-inducible miR-34, nuclei and caspase counts, primary screen (AID 1347080;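 active = compounds whose cell count with miR-34 switched on is under 0.7 times the count with it off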); conditions: A549 miR-34 inducible, Hoechst nuclei count, 48 h
[11] = MELAS cybrid and Rieske KO viability enhancers – cell-based, MELAS cybrids, Rieske KO mouse fibroblasts, CellTiter-Glo, primary screen (AID 1508586;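 active = mean z-score across replicates of 1.96 or higher in either the MELAS or the Rieske mutant cell line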;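 also: z relative to plate mean and SD of compound and empty wells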); conditions: low glucose
[12] = drug combination growth inhibition, ovarian cancer – cell-based, oncology-focused library, rucaparib conditional, profiling panel (AID 1508598); conditions: patient-derived ovarian cancer cells, CellTiter-Glo viability, 144 h, stronger effect = lower value
[13] = galactose survival enhancers in mitochondrial complex I cybrids – cell-based, galactose medium, ATP luminescence, primary screen (AID 1645843;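 active = z-score of at least 1.8 in each of two replicates, scored against plate mean and spread of sample wells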;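 also: positive z means more ATP and so rescue of galactose-driven cybrid death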); conditions: complex I mutant cybrid cells, 72 h, stronger effect = higher value
[14] = compounds altering viability of human ES cells (AID 493140; call rule not given here;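 also: cells exposed to compounds for four days before counting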); conditions: human embryonic stem cell survival screen; stronger effect = higher value
[15] = P. berghei load reduction in hepatocytes – cell-based, HepG2, luciferase luminescence, HepG2 viability, primary screen (AID 624349; in the data active = parasite load remaining mostly below about 12%, no sharp cut-off; inactive = mostly above about 10%;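 also: 100% = mean of DMSO negative control wells on the same plate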); conditions: P. berghei liver stage in HepG2, luciferase luminescence, concentration not given here; parasite load remaining: stronger effect = lower value; viability: measured here: HepG2 viability without parasites
[16] = EMT-state selective cytotoxicity in co-culture – imaging, PC-3E GFP, TEM4-18 mCherry, primary screen (AID 1345086;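 active = compounds killing one labelled cell type while sparing the other, by normalised counts and ratio limits, not self-fluorescent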;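 also: cells exposed to compound for 72 h before imaging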;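 as to red/green cell ratio (normalised): normalised mesenchymal count divided by normalised epithelial count so high means epithelial killing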); conditions: PC-3E GFP / TEM4-18 mCherry co-culture, imaging cell counts, at 1 µM
[17] = target: NAD(+) hydrolase SARM1 (Homo sapiens) (UniProt Q6SZW1); test: blocking NAD cleavage by SARM1 SAM-TIR – cell lysate, NAD-Glo luminescence (AID 1508614;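 active = compound whose remaining NAD level is above about 45 nM, limit read from the data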;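 also: higher remaining NAD means stronger inhibition of SARM1 NADase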); conditions: SAM-TIR HEK293T lysate NADase, at 1 µM, stronger effect = higher value
NAD(+) hydrolase SARM1 (Homo sapiens), sequence (Q6SZW1 whole entry, looked up): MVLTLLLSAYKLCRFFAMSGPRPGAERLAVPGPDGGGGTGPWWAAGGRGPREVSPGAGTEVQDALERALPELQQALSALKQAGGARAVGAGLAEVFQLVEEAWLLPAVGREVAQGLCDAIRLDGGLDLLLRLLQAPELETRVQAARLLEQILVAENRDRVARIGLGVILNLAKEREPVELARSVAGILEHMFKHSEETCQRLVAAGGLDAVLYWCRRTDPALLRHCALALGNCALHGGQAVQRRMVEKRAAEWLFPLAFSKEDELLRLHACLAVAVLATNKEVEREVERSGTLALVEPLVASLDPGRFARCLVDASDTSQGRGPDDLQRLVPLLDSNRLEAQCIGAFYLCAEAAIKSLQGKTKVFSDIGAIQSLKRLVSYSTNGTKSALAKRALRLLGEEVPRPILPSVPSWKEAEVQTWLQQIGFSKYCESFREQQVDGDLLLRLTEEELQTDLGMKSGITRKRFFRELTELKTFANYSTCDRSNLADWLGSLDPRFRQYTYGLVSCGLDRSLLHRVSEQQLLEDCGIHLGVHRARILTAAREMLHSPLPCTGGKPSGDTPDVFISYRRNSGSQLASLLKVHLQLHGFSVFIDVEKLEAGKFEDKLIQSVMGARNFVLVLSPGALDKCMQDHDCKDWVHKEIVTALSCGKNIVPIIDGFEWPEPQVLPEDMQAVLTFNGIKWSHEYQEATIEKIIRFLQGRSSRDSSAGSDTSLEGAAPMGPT

[18] = test system: Aerobactin synthetase IucA (Klebsiella pneumoniae, hypervirulent); test: biochemical IucA inhibition screen of LOPAC library by absorbance (AID 1346212; call rule not given here;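 also: 100% = no compound wells and 0% = no enzyme wells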); conditions: IucA enzyme assay, absorbance (OD) readout; stronger effect = lower value;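 tested at 8 µM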
[19] = measured here: relative caspase fold change +Dox/-Dox
[20] = measured here: total cells with miR-34 induction, stronger effect = lower value
[21] = measured here: total cells without miR-34 induction
[22] = MELAS cybrid survival, CellTiter-Glo 48 h, stronger effect = higher value
[23] = Rieske KO mouse fibroblast survival, CellTiter-Glo 72 h

Cn1c(CCCC(=O)O)nc2cc(N(CCCl)CCCl)ccc21
7880 and 7250: cell count [10, 21]
inactive: inhibition [1] -4% | nuclear beta-catenin stimulation ([2]; at 10 µM) 3% | insulin secretion stimulation [3] 0.9% | viability decrease [4] -12.4% | GLP1 secretion stimulation [6] -0.7% | inhibition of viability [7] 6.5% | viability decrease (inhibition) [8] 18.4% | viability decrease (inhibition) [9] -5.7% | fold change ([10]; stronger effect = lower value) 1.1 and 0.89 | z-score [11, 22] -0.517 | viability ([12]; at 0.000305 µM, OCI-C5x cells, with rucaparib 10 µM, 100% = cells with rucaparib alone) 103% | viability ([12]; at 0.000305 µM, OCI-C5x cells, without rucaparib) 107% | viability ([12]; at 0.000305 µM, OCI-P5x cells, with rucaparib 20 µM, 100% = cells with rucaparib alone) 107% | viability ([12]; at 0.000305 µM, OCI-P5x cells, without rucaparib) 101% | viability ([12]; at 0.00122 µM, OCI-P5x cells, without rucaparib) 102% | viability ([12]; at 0.00488 µM, OCI-C5x cells, with rucaparib 10 µM, 100% = cells with rucaparib alone) 104% | viability ([12]; at 0.00488 µM, OCI-C5x cells, without rucaparib) 104% | viability ([12]; at 0.00488 µM, OCI-P5x cells, with rucaparib 20 µM, 100% = cells with rucaparib alone) 103% | viability ([12]; at 0.00488 µM, OCI-P5x cells, without rucaparib) 109% | viability ([12]; at 0.0195 µM, OCI-C5x cells, with rucaparib 10 µM, 100% = cells with rucaparib alone) 105% | viability ([12]; at 0.0195 µM, OCI-P5x cells, without rucaparib) 100% | viability ([12]; at 0.0781 µM, OCI-C5x cells, with rucaparib 10 µM, 100% = cells with rucaparib alone) 109% | viability ([12]; at 0.313 µM, OCI-C5x cells, with rucaparib 10 µM, 100% = cells with rucaparib alone) 104% | viability ([12]; at 0.313 µM, OCI-C5x cells, without rucaparib) 101% | viability ([12]; at 1.25 µM, OCI-C5x cells, with rucaparib 10 µM, 100% = cells with rucaparib alone) 124% | viability ([12]; at 5 µM, OCI-C5x cells, with rucaparib 10 µM, 100% = cells with rucaparib alone) 106% | z-score [13] 0.31
0.645 and 1.16: fold change [10, 19]
-0.135: z-score [11, 23]
0.9%: nuclear beta-catenin stimulation ([2]; stimulation, at 2 µM)
active: tube area decrease [5] 44.6% | viability ([12]; at 0.00122 µM, OCI-C5x cells, with rucaparib 10 µM, 100% = cells with rucaparib alone) 97.3% | viability ([12]; at 0.00122 µM, OCI-C5x cells, without rucaparib) 99.1% | viability ([12]; at 0.00122 µM, OCI-P5x cells, with rucaparib 20 µM, 100% = cells with rucaparib alone) 99.9% | viability ([12]; at 0.0195 µM, OCI-C5x cells, without rucaparib) 99.7% | viability ([12]; at 0.0195 µM, OCI-P5x cells, with rucaparib 20 µM, 100% = cells with rucaparib alone) 93.4% | viability ([12]; at 0.0781 µM, OCI-C5x cells, without rucaparib) 97.6% | viability ([12]; at 0.0781 µM, OCI-P5x cells, with rucaparib 20 µM, 100% = cells with rucaparib alone) 92.7% | viability ([12]; at 0.0781 µM, OCI-P5x cells, without rucaparib) 96.4% | viability ([12]; at 0.313 µM, OCI-P5x cells, with rucaparib 20 µM, 100% = cells with rucaparib alone) 95% | viability ([12]; at 0.313 µM, OCI-P5x cells, without rucaparib) 74.7% | viability ([12]; at 1.25 µM, OCI-C5x cells, without rucaparib) 97.4% | viability ([12]; at 1.25 µM, OCI-P5x cells, with rucaparib 20 µM, 100% = cells with rucaparib alone) 92.4% | viability ([12]; at 1.25 µM, OCI-P5x cells, without rucaparib) 79.4% | viability ([12]; at 5 µM, OCI-C5x cells, without rucaparib) 93% | viability ([12]; at 5 µM, OCI-P5x cells, with rucaparib 20 µM, 100% = cells with rucaparib alone) 80.1% | viability ([12]; at 5 µM, OCI-P5x cells, without rucaparib) 84.8%
8630 and 6450: cell count [10, 20]

CC(C)c1c(CN(C)C(C)Cc2ccccc2)n(C)n(-c2ccccc2)c1=O (stereo unspecified)
1.06: fold change [10, 19]
0.98: normalised cell number ([16]; measured here: mesenchymal TEM4-18 mCherry cell survival)
inactive: survival [14] 1.08 | parasite load remaining [15] 76.8% | nuclear beta-catenin stimulation ([2]; at 10 µM) 1.5% | insulin secretion stimulation [3] 0% | viability decrease [4] -83% | tube area decrease [5] 9.4% | GLP1 secretion stimulation [6] 3.9% | red/green cell ratio (normalised) ([16]; actives lie on both sides) 1.06 | fold change ([10]; stronger effect = lower value) 0.889 | z-score [11, 22] -1.05 | remaining NAD [17] 10 nM
0.93: normalised cell number ([16]; measured here: epithelial PC-3E GFP cell survival)
87.3%: viability [15]
active: inhibition of viability [7] 50.3% | viability decrease (inhibition) [8] 103% | viability decrease (inhibition) [9] 73.2%
5.4%: nuclear beta-catenin stimulation ([2]; stimulation, at 2 µM)
0.158: z-score [11, 23]
8350: cell count [10, 20]
9380: cell count [10, 21]

CN1[C@@H]2CC[C@H]1CC(OC(=O)c1cc(Cl)cc(Cl)c1)C2 (stereo partly specified)
active: viability decrease [4] 59.7% | inhibition of viability [7] 87.1% | viability decrease (inhibition) [8] 63.5% | viability decrease (inhibition) [9] 85.1%
inactive: nuclear beta-catenin stimulation ([2]; at 10 µM) 5.5% | insulin secretion stimulation [3] 14.4% | tube area decrease [5] 2.2% | GLP1 secretion stimulation [6] 13.6% | remaining activity [18] 96.1%
3.7%: nuclear beta-catenin stimulation ([2]; stimulation, at 2 µM)
